# ± gives the standard deviation of the averaged measurements.
# Tests used:
# [1] = test system: DLD1; assay: cell viability (CellTiter-Glo) relative to plate median (fraction of plate median); higher = more viable cells; details: 5 µM; treatment time 24 h; reporter: 7TFP
# Procedure, shortened: (§1)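 Luminescence, normalised well by well to the plate median, is tabulated as a mean of independent replicates. There were two replicates, run on colorectal cancer lines stably transduced with lentiviral TCF/Wnt firefly luciferase reporters and dosed with library compounds at a final 5 µM for 24 h. Readouts were firefly luciferase or CellTiterGlo on parallel plates.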
# [2] = test system: HCT116; assay: as above; details: 5 µM; treatment time 24 h; reporter: TCF4/Wnt
# Procedure, shortened: as §1
# [3] = test system: SW480; assay: as above; details: 5 µM; treatment time 24 h; reporter: 7TFP
# Procedure, shortened: as §1
# [4] = test system: DLD1; assay: TCF/Wnt firefly luciferase reporter signal relative to plate median (fraction of plate median); higher = higher Wnt reporter signal; details: 5 µM; treatment time 24 h; reporter: 7TFP
# Procedure, shortened: as §1
# [5] = test system: SW480; assay: as above; details: 5 µM; treatment time 24 h; reporter: 7TFP
# Procedure, shortened: as §1
SMILES,cell viability [1],cell viability [2],cell viability [3],TCF/Wnt firefly luciferase reporter signal [4],TCF/Wnt firefly luciferase reporter signal [5]
CC1(C)S[C@@H]2[C@H](NC(=O)Cc3ccccc3)C(=O)N2[C@H]1C(=O)O,0.914 ± 0.0057,0.968 ± 0.025,1.02 ± 0.067,1.16 ± 0.11,0.949 ± 0.14
C[C@]12CC[C@@H]3c4ccc(O)cc4CC[C@H]3[C@@H]1C[C@@H](O)[C@@H]2O,1.03 ± 0.035,1.05 ± 0.057,1 ± 0.035,1.07 ± 0.085,1.16 ± 0.071
CCOC(=O)N1CCC(=C2c3ccc(Cl)cc3CCc3cccnc32)CC1,0.987 ± 0.047,0.896 ± 0.064,0.962 ± 0.068,1.08 ± 0.19,0.94 ± 0.032
O=c1c(O)c(-c2ccccc2)oc2cccc(O)c12,1.03 ± 0.014,1.02 ± 0.044,1.01 ± 0.045,1.07,0.969 ± 0.021
CC(=O)O[C@]1(C(C)=O)CC[C@H]2[C@@H]3C=C(C)C4=CC(=O)CC[C@]4(C)[C@H]3CC[C@@]21C,0.988 ± 0.088,0.971 ± 0.037,0.984 ± 0.037,1.03 ± 0.086,1 ± 0.04
Nc1nnc(-c2cccc(Cl)c2Cl)c(N)n1,1.05 ± 0.05,1.04 ± 0.069,0.975 ± 0.05,0.923 ± 0.018,0.985 ± 0.036
COc1c(-c2coc3cc4c(cc3c2=O)CC(O)C(C)(C)O4)ccc2c1C=CC(C)(C)O2 (stereo not given),0.973 ± 0.081,0.973 ± 0.12,1.02 ± 0.079,0.869 ± 0.0014,0.946 ± 0.077
CCCCS(=N)(=O)CCC(N)C(=O)O (stereo not given),1.04 ± 0.021,0.948 ± 0.22,1.08 ± 0.014,1.05 ± 0.028,1.03 ± 0.11
Cc1oncc1C(=O)Nc1ccc(C(F)(F)F)cc1,1.05 ± 0.11,1.15,1.13 ± 0.071,1.14 ± 0.05,1.05 ± 0.11
O=C1N=C(O)NC1(c1ccccc1)c1ccccc1,1.06 ± 0.05,0.957 ± 0.015,1.005 ± 0.0071,1.08 ± 0.021,1.08 ± 0.021
COC(=O)[C@@]1(C)CCC[C@]2(C)c3ccc(O)c(C(C)C)c3CCC12 (stereo not given in full),1.03 ± 0.028,0.982 ± 0.096,1.03 ± 0.028,0.892 ± 0.046,0.88 ± 0.049
C[C@@H]1Cc2cc(O)cc(O)c2C(=O)O1 [6-Hydroxymellein],0.98 ± 0.0071,0.987 ± 0.018,1.015 ± 0.0071,0.927 ± 0.1,0.974 ± 0.037
CCc1cccc2c3c([nH]c12)C(CC)(CC(=O)O)OCC3 (stereo not given),0.949 ± 0.073,0.957 ± 0.089,0.921 ± 0.025,1.04 ± 0.021,1.08 ± 0.035
CN(C)C(=N)NC(=N)N,0.966 ± 0.076,1.003 ± 0.0099,1.01 ± 0.025,1.03 ± 0.13,1 ± 0.054
CC(=O)Nc1c(I)cc(I)c(C(=O)O)c1I,1 ± 0.16,0.987 ± 0.014,0.946 ± 0.055,0.995 ± 0.092,1.09 ± 0.099
O=c1c(-c2ccc(O)cc2)coc2cc(O)cc(O)c12,1.09 ± 0.021,1.03 ± 0.05,1.06 ± 0.021,1.065 ± 0.0071,1.12
Nc1nc(=O)c2c([nH]1)NCC(CNc1ccc(C(=O)N[C@@H](CCC(=O)O)C(=O)O)cc1)N2C=O (stereo not given in full),1 ± 0.085,1.03,1.01 ± 0.019,1.02 ± 0.12,1.01 ± 0.028
COC(=O)C1=CO[C@@H](O[C@@H]2O[C@H](CO)[C@@H](O)[C@H](O)[C@H]2O)[C@@H]2[C@@H](C)[C@@H](O)C[C@H]12,1.045 ± 0.0071,1.02 ± 0.047,1.06 ± 0.035,1.01 ± 0.016,1.09 ± 0.064
C=CC(C1=CC(=O)C(OC)=CC1=O)c1ccc(OC)cc1 (stereo not given),1.06 ± 0.035,1.13 ± 0.085,1.03 ± 0.054,0.988 ± 0.059,1 ± 0.11
CC(=O)OCC(CCn1cnc2cnc(N)nc21)COC(C)=O,0.9935 ± 0.0021,0.97 ± 0.04,0.9805 ± 0.0092,0.984 ± 0.052,1.025 ± 0.0071
CC(=O)O[C@@H]1CC2C(C)(C)C(=O)C3OC3[C@]2(C)C2CC[C@@]3(C)[C@H](c4ccoc4)OC(=O)C4OC43[C@@]21C (stereo not given in full),1.06 ± 0.014,1.1 ± 0.085,1.02 ± 0.035,1.02 ± 0.057,0.864 ± 0.078
O=C(O)CN(CC(=O)O)Cc1cc2c(cc1O)Oc1cc(O)c(CN(CC(=O)O)CC(=O)O)cc1C21OC(=O)c2ccccc21,0.965 ± 0.03,0.914 ± 0.089,0.96 ± 0.053,0.909 ± 0.13,0.895 ± 0.12
COc1ccc(-c2coc3cc(OC)cc(OC)c3c2=O)cc1,1.03 ± 0.086,1.04,1.035 ± 0.0071,0.963 ± 0.11,1.04 ± 0.028
CC(=O)NO,1.035 ± 0.0071,0.999 ± 0.059,1.05 ± 0.057,1.155 ± 0.0071,1.075 ± 0.0071
O=C1[C@H](CC[C@H](O)c2ccc(F)cc2)[C@@H](c2ccc(O)cc2)N1c1ccc(F)cc1,0.828 ± 0.15,1.01 ± 0.063,0.961 ± 0.084,0.952 ± 0.17,0.919 ± 0.11
O=c1c(-c2ccccc2)coc2cc(O)cc(O)c12,0.94 ± 0.11,0.883 ± 0.027,0.993 ± 0.053,0.926 ± 0.097,1.04 ± 0.18
O=C(C1CCCCC1)N1CC(=O)N2CCc3ccccc3C2C1 (stereo not given),0.9955 ± 0.0064,0.984 ± 0.037,0.98 ± 0.042,1.02 ± 0.034,0.918 ± 0.12
NCC(=O)CCC(=O)O,1.01 ± 0.021,1.06 ± 0.042,1.01 ± 0.021,1.1 ± 0.071,1.07 ± 0.021
C[C@]12CC[C@H]3C(=CCc4cc(O)ccc43)[C@@H]1CCC2=O,0.902 ± 0.086,0.869 ± 0.16,1.01 ± 0.031,1.07 ± 0.25,0.98 ± 0.057
CN(C)CCOC(c1ccccc1)c1ccccc1.Cn1c(=O)c2[nH]c(Cl)nc2n(C)c1=O,0.909 ± 0.025,1.04 ± 0.1,0.927 ± 0.022,1.14 ± 0.13,1.12 ± 0.021
